According to publication PMC6925144, “A prospective compound screening contest identified broader inhibitors for Sirtuin 1” (Scientific Reports, 2019):
The full ranking holds about 3,200 compounds; the median of “TSA(with NAD+) / Primary screening (TSA) / delta Tm (K)” is about -0.04, and the highest 2% start at about 0.37. The entries come from a sample that favours the highest values as a whole.

Target: NAD-dependent deacetylase Sirtuin 1 (human, UniProt Q96EB6)
Assay: primary screen, delta tm
Set-up: single well (n = 1, as 'the same TSA')
Settings: 10 µM

Sequence of NAD-dependent deacetylase Sirtuin 1 (Q96EB6 2-747 limits assumed): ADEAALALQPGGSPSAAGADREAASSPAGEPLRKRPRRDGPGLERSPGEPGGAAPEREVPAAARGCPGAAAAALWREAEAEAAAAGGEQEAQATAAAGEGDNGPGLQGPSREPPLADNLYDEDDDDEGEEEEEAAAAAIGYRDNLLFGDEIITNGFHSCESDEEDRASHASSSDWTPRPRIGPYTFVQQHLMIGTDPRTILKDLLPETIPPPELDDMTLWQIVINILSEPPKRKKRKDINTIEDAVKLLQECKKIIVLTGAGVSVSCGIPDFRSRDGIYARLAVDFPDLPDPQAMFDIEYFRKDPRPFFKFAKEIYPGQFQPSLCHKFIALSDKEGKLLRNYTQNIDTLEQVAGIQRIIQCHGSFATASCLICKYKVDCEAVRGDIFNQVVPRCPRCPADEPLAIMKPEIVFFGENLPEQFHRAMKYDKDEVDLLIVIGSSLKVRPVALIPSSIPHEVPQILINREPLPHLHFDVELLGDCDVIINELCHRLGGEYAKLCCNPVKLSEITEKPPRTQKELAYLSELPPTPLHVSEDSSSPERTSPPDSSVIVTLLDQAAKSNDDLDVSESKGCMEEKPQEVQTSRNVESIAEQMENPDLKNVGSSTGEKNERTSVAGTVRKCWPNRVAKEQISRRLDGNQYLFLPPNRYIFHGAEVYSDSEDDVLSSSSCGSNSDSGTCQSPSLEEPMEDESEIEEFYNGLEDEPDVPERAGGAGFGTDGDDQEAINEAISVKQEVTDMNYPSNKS

Structure (SMILES) | TSA(with NAD+) / Primary screening (TSA) / delta Tm (K)
O=C(CN1CCCC2(CC=CCC2)C1)N1CCc2[nH]c3ccccc3c2C1 (centres unmarked) | 0.06
NC(=O)C1CCN(c2ncnc3sc4c(c23)CCCCC4)CC1 | 0.26
O=C(Nc1cccc(S(=O)(=O)N2CCOCC2)c1)C(c1ccccc1)c1ccccc1 | 0.16
CCCn1c(NC(=O)c2ccc3c(c2)CCC(=O)N3)nc2ccccc21 | 0.15
CN(c1ccccc1)S(=O)(=O)c1cccc(NC(=O)COC(=O)C23CC4CC(CC(C4)C2)C3)c1 | 0.13
COC(=O)/C=C1/NC(=O)CS1 | -0.13
CC(C)C(NC(=O)CCCn1c(=O)oc2cc([N+](=O)[O-])ccc21)c1nnc2ccccn12 (centres unmarked) | -0.11
Cc1ccc(-c2nnc(SCC(=O)NC(=O)NC(C)C)n2N)cc1 | -0.04
Cn1c(=O)c2ccccc2n2c(COC(=O)Cn3nc(-c4ccc(F)cc4)oc3=O)nnc12 | -0.03
O=C1NC(=O)c2ccccc2/C1=C\NNC(=O)C12CC3CC(CC(C3)C1)C2 | 0.48
CC1CCc2sc(C(=O)Nc3ccccc3Cc3ccccc3)cc2C1 (centres unmarked) | -0.13
Cc1cc(N(C)C)n2nc(C(F)(F)F)c(-c3ccccc3)c2n1 | -0.05
C=CCOc1ccc(C(=O)C2=C(O)C(=O)N(CCN3CCOCC3)C2c2ccco2)cc1 (centres unmarked) | -0.01
CCNC(=O)NCc1ccc(NC(=O)Cc2cn(CC)c3ccccc23)cc1 | 0.09
CCc1cc2c(N3CCN(Cc4ccc5c(c4)OCO5)CC3)nc(C)nc2s1 | -0.04
CCCCn1ccnc1C(=O)c1cccc(S(=O)(=O)N(C)c2ccccc2)c1 | -0.08
CCCNc1nnc(S)s1 | -0.33
Cn1cc(CCC(=O)NCC(=O)O)c2ccccc21 | -0.16
CCn1nnc2cc(C(=O)N3CCN(C(c4ccc(F)cc4)c4ccc(F)cc4)CC3)ccc21 | -0.22
Cc1ccc(N(C)S(=O)(=O)c2cccc(C(=O)Nc3ccncc3)c2)cc1 | -0.15

Structure (SMILES) | TSA(with NAD+) / Primary screening (TSA) / delta Tm (K)
O=C(CN1CCCCCCC1=O)NCCc1nc2ccccc2[nH]1 | -0.22
Nc1nc(COC(=O)c2cccc(NC(=O)c3cccs3)c2)nc(Nc2ccccc2)n1 | 0.42
COc1cc(C=C(C(=O)NCC2CCCO2)C(=O)NCC2CCCO2)ccc1OCC(=O)Nc1ccc(C)cc1 (centres unmarked) | -0.15
NC(=O)c1cc(NC(=O)CC(c2ccccc2)c2ccccc2)cc(C(N)=O)c1 | -0.06
CC(O)CCCN (centres unmarked) | -0.11
CC1COCCN1c1ncnc2ccsc12 (centres unmarked) | 0.03
O=c1cc(CSc2ncc(C(F)(F)F)cc2Cl)nc2ccccn12 | -0.23
O=C(COC(=O)c1cc(-c2ccc(Cl)cc2)nc2ccccc12)NNC(=O)c1cccs1 | 0.16
NC(=O)C1CCN(c2nc(-c3cccs3)nc3sc4c(c23)CCCC4)CC1 | 2.33
COC1CCCC1NC(=O)Cc1sc(S)nc1C (centres unmarked) | -0.26
Cc1nn(-c2ccc(F)cc2)c(C)c1CNCc1ccccc1 | -0.23
CCCCCCCCNC(=O)/C(C#N)=C/c1c[nH]c2ccccc12 | 0.43
O=C(CC12CC3CC(CC(C3)C1)C2)NCC(=O)Nc1ccc(Sc2nc3ccccc3[nH]2)cc1 | 0.23
Cc1ccc(C(C)(C)C)cc1S(=O)(=O)Nc1cccc(C(=O)NNC(=O)c2cccc(S(=O)(=O)Nc3cccc(C(F)(F)F)c3)c2)c1 | 0.65
Cc1sc2nc(CSc3ccccc3)nc(N3CCCC(C(N)=O)C3)c2c1C (centres unmarked) | -0.18
O=C1CCc2cc(NC(=O)c3cccnc3)ccc2N1 | -0.13
CN(CCC#N)C(=O)C(C)(C)c1ccccc1 | -0.08
COc1ccc(NC(=O)c2ccc(NC(=O)COC(=O)C34CC5CC(CC(Br)(C5)C3)C4)cc2)cc1 | 0.73
C/C(=N/N)c1ccc2c(c1)-c1ccccc1C2 | -0.14
CCc1c(C)c(C#N)c2nc3ccccc3n2c1S | 0.46

Structure (SMILES) | TSA(with NAD+) / Primary screening (TSA) / delta Tm (K)
NCCCC(N)C(=O)O (centres unmarked) | -0.08
Cc1ccc(C23CC4CC(CC(C(=O)OCC(N)=O)(C4)C2)C3)cc1C | -0.16
CC1(C)CC(=O)C(=CNNC(=O)CC23CC4CC(CC(C4)C2)C3)C(=O)C1 | -0.06
CCNC(=O)c1cccc(NC(=O)C2CCN(S(=O)(=O)c3cc(C(C)(C)C)ccc3C)CC2)c1 | 0.16
COc1ccnc(N2CCN(C(=O)c3ccc(C(N)=O)s3)CC2)n1 | -0.13
O=c1c2ccccc2ncn1CC(O)c1ccccc1Cl (centres unmarked) | 0.38
COc1ccc(CN2C(=O)/C(=C/NNC(=O)CC34CC5CC(CC(C5)C3)C4)c3ccccc3C2=O)cc1 | 0.06
COc1ccc(N(C)S(=O)(=O)c2cccc(C(=O)Nc3ccc(Br)c(C(F)(F)F)c3)c2)cc1 | 0.69
Oc1cccc2c1Cc1c-2nc2ccc(Cl)cc2c1-c1ccccc1Cl | 0.52
CN1CCC(Sc2ccc3ccccc3c2)C1=O (centres unmarked) | -0.19
Cc1ccc(-c2nn(-c3ccccc3)cc2C(=O)Nc2cccc(S(=O)(=O)N3CCOCC3)c2)cc1 | 0.26
CN(c1ccccc1)S(=O)(=O)c1cccc(NCC(=O)Nc2ccc(Br)cc2)c1 | -0.01
NC(=O)c1cc(C2CCCN(c3nccc(-n4cccn4)n3)C2)n[nH]1 (centres unmarked) | 0.05
CN(c1ccccc1)S(=O)(=O)c1cccc(C(=O)Nc2ccccc2)c1 | -0.01
O=C(CCCc1nc2ccccc2c(=O)[nH]1)N1CC2CC3CC(C2)CC1C3 | -0.01
Cc1ccc(N(C)S(=O)(=O)c2cccc(C(=O)Nc3nc4ccccc4[nH]3)c2)cc1 | -0.06
O=C(Nc1cccc(S(=O)(=O)N2CCOCC2)c1)c1cccc(S(=O)(=O)N2CCc3ccccc32)c1 | 0.41
CC(=O)Nc1ccc(NC(=O)c2cccc(C(N)=O)c2)cc1C | -0.12
COC(=O)c1ccc(C2NC(=O)NC3=C2C(=O)N(CC(C)O)C3)cc1 (centres unmarked) | -0.05
